# Screening data (PubChem)
# A selection: hits, their analogues and other compounds. The true share with any hit is near 22%.
# CYP2C9 activ: human CYP2C9 activators, primary screen, biochemical, luminescence | hit rate 1.4% among 96,000 | recombinant CYP2C9, luciferin-H conversion; hits give high values; factor 1 = untreated enzyme, 0 = blocked | AID 1024, 2008 | activation factor at 5 µM;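 active means activation factor of 2 or more for CYP2C9 at a 5 µM dose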;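 further: 0 = sulfaphenazole-blocked wells and 1 = vehicle-only wells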
# E-sel TNF inh: E-selectin induction blockers in HUVEC – imaging, immunofluorescence, high content, primary screen. HUVEC TNFa-induced E-selectin immunofluorescence. hit rate 0.71% among 120,000. inhibition, % at 2 µM;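 active means inhibition above the batch mean plus 3 SD, and confirmed as a hit on visual image review, cut at about 43% in these data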;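 further: 0% = TNF-stimulated DMSO wells and 100% = unstimulated control wells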
# CYP2C19 activ: human CYP2C19 activators, primary screen, biochemical, luminescence; Cytochrome P450 2C19 (Homo sapiens), P33261; recombinant CYP2C19, luciferin-H EGE luminescence; hits give high values; 0 = fully inhibited enzyme, 1 = untreated enzyme; activation factor at 5 µM; 96,000 tested, under 10 active; AID 1025, 2008;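 active means activation factor of at least 2 at 5 µM in the primary screen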;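 further: 0 = wells with 2.5 mM tranylcypromine and 1 = vehicle-only wells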
# Target sequence (P33261 whole entry, looked up): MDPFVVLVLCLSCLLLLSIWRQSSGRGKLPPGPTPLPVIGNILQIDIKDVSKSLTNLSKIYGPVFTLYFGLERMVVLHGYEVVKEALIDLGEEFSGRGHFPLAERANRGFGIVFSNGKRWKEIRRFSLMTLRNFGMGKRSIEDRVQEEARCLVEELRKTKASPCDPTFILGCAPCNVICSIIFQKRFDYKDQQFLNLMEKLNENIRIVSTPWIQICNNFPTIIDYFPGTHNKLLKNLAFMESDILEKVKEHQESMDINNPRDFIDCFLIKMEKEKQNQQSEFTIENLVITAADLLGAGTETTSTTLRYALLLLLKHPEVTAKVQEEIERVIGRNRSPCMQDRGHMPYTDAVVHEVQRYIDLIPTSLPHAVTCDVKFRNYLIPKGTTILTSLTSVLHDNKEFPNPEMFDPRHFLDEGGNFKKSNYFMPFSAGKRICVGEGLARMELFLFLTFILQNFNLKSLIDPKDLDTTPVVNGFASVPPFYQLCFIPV
# F-actin modifier: modifiers of F-actin cytoskeleton organization, primary screen, imaging, HUVEC, phalloidin staining, high-content imaging. HUVEC TNFa F-actin phalloidin imaging. inhibition, % at 2 µM. hit rate 0.18% among 91,000;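 active means inhibition above the batch mean plus 3 SD and confirmed as a hit by visual image inspection, cut at about 30% in these data, passing the limit was not always enough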
# CYP2C19 inh: blockers of cytochrome P450 2C19 activity – biochemical, luminescence, ADME assay, primary screen. CYP2C19 Supersomes, luciferin-H EGE luminescence, 30 min. AID 778, 2007. hit rate 21% among 96,000. inhibition, % at 5 µM. P33261;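 active means CYP2C19 inhibition above a set limit at 5 µM in the primary screen, cut at about 50% in these data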;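 further: plate controls were negative control wells for no effect and 2.5 mM tranylcypromine positive control for full effect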
# CYP2C9 inh: blockers of cytochrome P450 2C9 activity – biochemical, luminescence, ADME assay, primary screen. inhibition, % at 5 µM. CYP2C9 Supersomes, luciferin-H conversion. hit rate 20% among 96,000;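 active means blocking of liver enzyme CYP2C9 beyond about 50% at 5 µM, limit read from the data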
# * marks the source's active call; other numbers are inactive results; nt = no result given.
SMILES,CYP2C9 activ,E-sel TNF inh,CYP2C19 activ,F-actin modifier,CYP2C19 inh,CYP2C9 inh
Cc1ccc(NC(=S)Nc2nc(CC(=O)Nc3ccccc3)cs2)cc1,0.7,5,0.4,nt,59*,28
COc1ccc(-n2c(O)c(/C=N/n3cnnc3)c3ccccc3c2=O)cc1,0.3,nt,1.1,-29,-7,75*
CCN(CC(=O)NC1CCS(=O)(=O)C1)C(=O)C(c1ccccc1)c1ccccc1 (stereo not drawn),0.9,9,1,9,5,7
O=C(Nc1ccc(F)cc1)N1CCN(C/C=C/c2ccccc2)CC1,0.5,-42,0.6,-22,42,51*
C(=C\CSc1nnnn1-c1ccccc1)/CSc1nnnn1-c1ccccc1,0.8,14,0.9,15,6,20
COc1ccccc1CC1(C)NC(=O)N(CC(=O)N2CC(C)OC(C)C2)C1=O (stereo not drawn),1.1,87*,0.4,3,57*,-14
N#CC1=C(N)Oc2ccc3ccc(O)cc3c2C1c1ccsc1 (stereo not drawn),nt,-24,nt,nt,nt,nt
O=C(NCc1cccc(F)c1)C1CCN(S(=O)(=O)Cc2ccccc2)CC1,1,-2,0.9,26,12,-2
C=C(C)Cn1c(SCC(=O)O)nnc1-c1ccccc1,0.9,-4,1,0,-1,15
CCCCOP(=O)(c1ccc(N(C)C)cc1)C(O)c1ccccc1F (stereo not drawn),1,nt,0.7,-11,34,5
COC(=O)CN1C(=O)N(c2ccccc2)C(N(O)C(=O)Nc2ccccc2)C1(C)C (stereo not drawn),0.9,9,0.9,-14,8,13
O=c1c(F)cn(C2CCCO2)c(=O)n1Cc1ccccc1F (stereo not drawn),0.6,26,0.2,6,84*,38
CCOC(=O)c1sc(C)c(C(=O)NC2CCCCC2)c1N,2.3*,16,0.9,-13,7,-132
CC12CN(C(=O)c3ccccc3)C3(C#N)CC1CCC23C (stereo not drawn),0.9,18,0.6,9,37,7
CN1/C(=C\C(=O)COC(=O)Cn2nnc(-c3ccccc3)n2)C(C)(C)c2ccccc21,0.3,-7,0.9,10,12,74*
COc1ccc(CCNC2=NCC(C)S2)cc1 (stereo not drawn),1,25,0.6,0,44,-2
C=CCn1c(-c2cccs2)nc2ccccc21,0.6,34,0.3,-8,66*,38
CCOc1ccc(N(CC)C(=O)COc2cc(=O)n(C)c3ccccc23)cc1,0.3,-18,0.8,nt,23,70*
COc1ccc(NC(=O)CSc2nnc(-c3ccncc3)n2CC2CCCO2)c(OC)c1 (stereo not drawn),0.7,3,0.4,0,60*,28
CNC(=S)N(CCc1c(C)[nH]c2ccc(C)cc12)Cc1cc(OC)c(OC)c(OC)c1,nt,13,nt,nt,nt,nt
CC(=O)N1CCCc2ccccc21,0.6,14,0.9,-6,10,37
O=C(NCC1CCCO1)c1ccc2c(c1)N(Cc1ccccc1)C(=O)CS2=O (stereo not drawn),0.7,5,0.8,nt,18,28
O=C(Nc1ccc2c(c1)OCO2)c1ccc(Cl)s1,0.4,-1,0.2,2,81*,62*
CCOc1ccc(NS(=O)(=O)c2cc(OC)ccc2OC)cc1,0.2,0,0.5,6,49,79*
CCN(Cc1ccccc1)C(c1cc2cc(C)cc(C)c2[nH]c1=O)c1nnnn1CCOC (stereo not drawn),0.9,-24,0.9,16,5,7
SMILES,CYP2C9 activ,E-sel TNF inh,CYP2C19 activ,F-actin modifier,CYP2C19 inh,CYP2C9 inh
O=C(NCc1cccnc1)Nc1ccccc1,nt,16,nt,nt,nt,nt
CN(Cc1cnn(C)c1)C(=O)c1sc2cccc(Cl)c2c1Cl,1,10,1.4,nt,-35,-4
O=C(Nc1cccc(F)c1)c1cc(S(=O)(=O)N2CCC3(CC2)OCCO3)ccc1F,nt,-9,nt,nt,nt,nt
COc1ccc(NC(=O)CCC(=O)NCCO)cc1,nt,-3,nt,nt,nt,nt
COCCNC(=S)N(CCc1c(C)[nH]c2ccc(C)cc12)Cc1ccco1,nt,-66,nt,nt,nt,nt
COc1ccc(CN(C(=O)c2ccco2)c2ccc(Br)cc2)cc1OC,0.1,1,0.2,-3,80*,89*
Cc1ccnc(N2C(=O)c3ccccc3C2O)c1 (stereo not drawn),0.9,nt,0.5,5,50*,14
C(=N\c1nc2ccccc2[nH]1)/c1cccs1,1,2,1,nt,-3,-2
COc1ccccc1C1C(C#N)=C(N)N(c2cccnc2)C2=C1C(=O)CC(C)(C)C2 (stereo not drawn),nt,-5,nt,0,nt,nt
COc1ccc(C/C(N)=N/n2cnnc2)cc1Cl,1.2,-5,1.1,10,-10,-16
CCC(c1nnnn1C1CCCC1)N(Cc1cccs1)Cc1cc2cc(C)ccc2[nH]c1=O (stereo not drawn),2*,26,0.6,35,37,-98
Cc1ccc(NS(=O)(=O)c2ccc(C(=O)OCC(=O)Nc3cc(C)on3)cc2)cc1,nt,-16,nt,nt,nt,nt
Cc1c(NC(=O)c2ccc3c(c2)OCO3)cccc1-c1nc2ccccc2o1,0.3,-9,0.5,7,50,69*
NC1=NC(c2cccc(O)c2)n2c(nc3ccccc32)N1 (stereo not drawn),1,nt,0.8,8,18,3
COC(=O)c1sc(-c2ccccc2)cc1NC(=O)c1cc(OC)cc(OC)c1,nt,-3,nt,nt,nt,nt
COC(=O)c1ccc(N=C2S/C(=C\c3cc(C)n(-c4cccnc4)c3C)C(=O)N2C)cc1,nt,-35,nt,-15,nt,nt
COc1ccc2c(c1)-c1c(ssc1=S)C(C)(C)N2C(=O)CSC1=NCCS1,0.3,-5,0.3,-2,72*,73*
COc1ccc(-c2oc3ncnc(NCCCN4CCOCC4)c3c2-c2ccc(OC)cc2)cc1,0.1,-2,0.8,22,24,94*
Cn1cc(CCNC(=O)CC2C(=O)NCCN2Cc2cccc(Oc3ccccc3)c2)cn1 (stereo not drawn),nt,-10,nt,nt,nt,nt
Cc1ccc(-c2csc(-c3ccncc3)n2)cc1,nt,0,nt,nt,nt,nt
Cc1cc(C)nc(SCCCn2c(=O)[nH]c3ccccc32)n1,1.4,nt,0,-7,97*,-39
O=C1C(Cl)=C(NCC2CCCO2)C(=O)N1Cc1ccccc1 (stereo not drawn),1.6,nt,0.4,-2,60*,-62
C=CCN1C(=O)CS/C1=N\N=C\c1cccc([N+](=O)[O-])c1,nt,4,nt,nt,nt,nt
NC(=O)c1ccsc1NC(=O)COC(=O)c1ccccc1NCc1ccco1,0.1,nt,0.3,-15,74*,90*
CCOC(=O)N1CCN(C(=O)CN(Cc2ccc(Cl)cc2)S(=O)(=O)c2ccccc2)CC1,0.7,-64,0.6,-28,41,27
Cn1ccnc1SCc1cn2cc(Br)ccc2n1,1,nt,0.4,8,65*,2
Cc1cc2nc(-c3ccc(SCC(=O)Nc4ccc5c(c4)OCCO5)nc3)[nH]c2cc1C,0.2,-13,0.7,10,31,78*
O=C(COc1ccc(Cl)cc1Cl)NCCCn1ccnc1,0,nt,0,38,100*,97*
